The list is not random: actives were taken first. Their share in the collection is about 2.4%.
Prx2 Sm inh: inhibitors of Schistosoma mansoni peroxiredoxin 2; S. mansoni Prx2 activity coupled to TGR/GSH (TGR is thioredoxin glutathione reductase), NADPH fluorescence loss, qHTS; 65,000 compounds, 0.07% hits; Potency, µM
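Activity is read as the drop in NADPH fluorescence (365/450 nm), recorded every 30 sec for 8 min after H2O2 addition. Prx2 is coupled to TGR-driven NADPH oxidation through glutathione, in phosphate buffer pH 7.4.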
AmpC nodet inh: blocks E. coli AmpC beta-lactamase in absence of detergent | P00811 | Potency, µM (highest dose often 28.7 µM) | 71,000 compounds, 1.8% hits | AmpC nitrocefin hydrolysis, absorbance 480 nm, no detergent | AID 585
Target sequence (P00811 whole entry, looked up): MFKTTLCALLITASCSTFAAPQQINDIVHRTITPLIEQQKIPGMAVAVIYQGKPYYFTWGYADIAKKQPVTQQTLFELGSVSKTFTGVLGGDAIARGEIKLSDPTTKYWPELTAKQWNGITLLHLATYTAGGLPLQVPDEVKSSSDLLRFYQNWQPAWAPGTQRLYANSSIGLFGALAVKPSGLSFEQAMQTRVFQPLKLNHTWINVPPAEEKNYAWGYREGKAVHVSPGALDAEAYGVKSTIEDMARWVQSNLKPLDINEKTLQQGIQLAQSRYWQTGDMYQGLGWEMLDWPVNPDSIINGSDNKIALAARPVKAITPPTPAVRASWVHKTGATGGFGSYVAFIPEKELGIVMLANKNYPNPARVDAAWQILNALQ
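AmpC, 20 mM phosphate pH 7.0; 15 min cpd preinc, RT; start with nitrocefin (800 uM stock); A480 kinetic read, 20 s intervals, 4 min. No-enzyme wells = negative control.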
AmpC inh det: inhibitors of E. coli AmpC beta-lactamase with detergent | P00811 | Potency, µM (highest dose often 28.7 µM) | purified AmpC, nitrocefin hydrolysis with detergent | AID 584 | 71,000 compounds, 0.09% hits; active = well fitted curve in the direction sought with a large enough effect; inconclusive = small, poorly fitted or top-dose-only effect
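E. coli AmpC (5.3 nM) in 20 mM phosphate pH 7.0 with 0.01% Triton X-100, preincubated 15 min RT with compound; nitrocefin (2 uL of 800 uM stock) hydrolysis followed by 480 nm absorbance every 20 s over 4 min.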
Anthrax LT inh: anthrax lethal toxin internalization inhibition; AID 912; 70,000 compounds, 0.67% hits; Cells, anthrax lethal toxin internalization, FRET ratio (460/530); Potency, µM (top dose mostly 40 µM), hits mostly inhibitors; also: nearly all actives have a fitted effect of over 50% in size
A number is an active result; . = inactive; ? = inconclusive; / = no result given; [ ] = remark or other dose. Unless noted, calls follow the shape of the full dose curve.

SMILES | Prx2 Sm inh | AmpC nodet inh | AmpC inh det | Anthrax LT inh
Cc1oc(-c2ccc(Cl)cc2)nc1CS(=O)CC(=O)NCCN1CCCC1 (stereo not drawn) | . | 4µM[single pt active] | . | .
Cc1cc(C)n(-c2ccc(C(=O)OCC(=O)NCc3ccco3)cc2)n1 | . | . | . | .
COc1ccc(N2CCN(C(=O)c3cc4c(-c5ccc(Cl)cc5)nn(C)c4s3)CC2)cc1 | . | 3.98µM[single pt active] | . | ?
Cc1c(Cl)cccc1NC(=O)c1cc(-c2ccc(O)cc2)on1 | . | 13µM[single pt active] | . | ?
Cc1ccccc1NC(=O)CSc1nc(N)c(C#N)c(-c2cccs2)c1C#N | . | 10µM | . | .
CCOC(=O)c1cnc(SCC(=O)Nc2ccccc2N2CCOCC2)nc1N | . | . | . | ?
O=C(CSc1nnc(-c2cccnc2)n1Cc1ccco1)N1c2ccccc2Sc2ccccc21 | . | . | . | 15.8µM
COc1ccc(S(=O)(=O)N2CCN(c3c(C)cccc3C)CC2)cc1OC | . | . | . | ?
O=C(NCc1ccco1)C1CCN(c2nc3ccccc3n2Cc2ccc(F)cc2)CC1 | . | . | . | .
Cn1c(Cn2c(=O)sc3ccccc32)nnc1SCC(=O)N1CCOCC1 | . | 4µM[single pt active] | . | .
O=C(NCCN1CCN(C(=O)Nc2ccccc2)CC1)Nc1ccccc1 | . | 4µM[single pt active] | . | .
Cc1ccc(S(=O)(=O)Cc2ccc(C(=O)N3CCCCCC3)o2)cc1 | . | . | . | .
NS(=O)(=O)c1ccc(CCNC(=O)C2CCCN(S(=O)(=O)c3cccnc3)C2)cc1 (stereo not drawn) | . | 4µM[single pt active] | . | .
O=C(Nc1ccc(Cc2ccncc2)cc1)c1ccc(Br)o1 | . | . | . | .
Clc1ccccc1CNCC1CCC(CNCc2ccccc2Cl)CC1 (stereo not drawn) | . | . | . | 4µM
CCC(C(=O)O)n1c(C(F)(F)F)nc2ccccc21 (stereo not drawn) | . | . | . | .
CC(C)O | / | . | . | .
Cc1ccc2nc(NC(=O)C3CCCN(S(=O)(=O)c4cccnc4)C3)sc2c1 (stereo not drawn) | . | 4µM[single pt active] | . | .
Cc1cc(C(C)(C)C)c(O)c(C(C)(C)C)c1 | / | . | . | /
O=C(O)c1cccc([As]=[As]c2cccc(C(=O)O)c2)c1 (stereo not drawn) | 0.25 | .[5.75 µM] | .[5.75 µM] | ?
COc1ccc(NC(=O)Cn2nnc(-c3ccccc3NC(=O)c3ccco3)n2)cc1 | . | 13µM | . | .
CN(C)CCCN1c2ccccc2Sc2ccccc21 | . | . | . | 10µM
O=C(NCCN1C(=O)C2C3C=CC(C3)C2C1=O)NCc1ccccc1 (stereo not drawn) | . | 4µM[single pt active] | . | .
CCOC(=O)C(C(=O)OCC)C1N=C(N)N=C2Oc3ccccc3N21 (stereo not drawn) | . | . | . | .
CCCc1cc(C(=O)Nc2sc3c(c2C(=O)OCC)CCCC3)no1 | . | 4µM[single pt active] | . | .
SMILES | Prx2 Sm inh | AmpC nodet inh | AmpC inh det | Anthrax LT inh
CCOc1ccc(-n2c(CC)nc3ccccc3c2=O)cc1 | . | 3.2µM[single pt active] | . | .
CCOC(=O)N1CCC(NC(=O)C2CCCN(S(=O)(=O)c3cccnc3)C2)CC1 (stereo not drawn) | . | 4µM[single pt active] | . | .
CC1CCN(S(=O)(=O)N2CCC(C(=O)N3CCC(N(C)CC4CCCO4)CC3)CC2)CC1 (stereo not drawn) | . | 4µM[single pt active] | . | .
Cn1c(=O)n(Cc2ccccc2)c(=O)c2c1nc1n2CCS1 | . | . | . | .
O=c1c(O)c(-c2cc(O)c(O)c(O)c2)oc2cc(O)cc(O)c12 | . | 10µM | . | ?
CCc1cccc(NC2c3ccccc3C(=O)N2c2cccnc2)c1 (stereo not drawn) | . | 4µM[single pt active] | . | .
CCOC(=O)N1CCC(NC(=O)c2ccc3snnc3c2)CC1 | . | 4µM[single pt active] | . | .
COc1ccc(C(=O)Nc2ccc(Cl)cc2C(=O)NCc2ccco2)cc1OC | / | . | . | 7.9µM
CCCn1c(OC)nc2c1c(=O)n(C)c(=O)n2C | . | 3.98µM[single pt active] | . | .
c1ccc2c(-c3nnc4n3CCCCC4)c[nH]c2c1 | . | . | . | ?
CC(C)OCCCNC(=O)c1cc2c(=O)n(C)c3ccccc3c2n1C | . | . | . | .
CCOc1ccc(C2CC(c3ccccc3C)n3nc(N)nc3N2)cc1 (stereo not drawn) | . | . | . | .
CCn1c2ccccc2c2nnc(SCCCn3c(=O)[nH]c4ccccc43)nc21 | / | . | . | 7.9µM
Cc1[nH]nc2nc(SCC(=O)NCC3CCCO3)n(-c3ccc(Br)cc3)c(=N)c12 (stereo not drawn) | . | . | . | .
COc1ccccc1N1CCN(c2cc(=O)n(-c3ccc(Cl)cc3)c(=O)[nH]2)CC1 | . | . | . | .
COc1ccccc1-c1cc(N)n(S(=O)(=O)c2ccc(F)c(C)c2)n1 | . | 20µM[single pt active] | . | ?
NC(=O)CN1CCN(C(=O)Nc2ccccc2)CC1 | . | 3.98µM[single pt active] | . | .
CN(CC(=O)NC1CCCCCCC1)S(=O)(=O)c1cccc2cccnc12 | . | 4µM[single pt active] | . | .
CC1CCCN(S(=O)(=O)c2ccc(NC(=O)Cn3nnc(-c4ccccc4F)n3)cc2)C1 (stereo not drawn) | . | 16µM | . | .
Cn1nc(-c2ccc(Cl)cc2)c2cc(C(=O)NCC3CCCO3)sc21 (stereo not drawn) | . | . | . | ?
O=C(Nc1ccc2c(c1)OCO2)c1cc2ncc(Br)cn2n1 | . | 16µM[single pt active] | . | .
COc1ccc(Cn2c(C)nc3c(c2=O)c2nc4ccccc4nc2n3Cc2ccco2)cc1 | . | . | . | ?
CCn1c2ccccc2c2cc(NC(=O)CSc3nnnn3-c3ccccc3)ccc21 | . | 10µM | . | /
Cn1nnnc1SCc1cc(=O)n2ccsc2n1 | . | . | . | .
CSc1nsc(SCCN2C(=O)c3ccccc3C2=O)n1 | . | . | . | .
SMILES | Prx2 Sm inh | AmpC nodet inh | AmpC inh det | Anthrax LT inh
COc1ccccc1NC(=O)CSc1nnc(Cn2c(=O)sc3ccccc32)n1C | . | 4µM[single pt active] | . | .
O=C1CC[C@](CCc2nc3ccccc3[nH]2)(c2ccccc2)C(=O)N1 | . | .[5.75 µM] | .[5.75 µM] | ?
Cn1nnnc1SCc1ccccc1F | . | . | . | .
O=c1[nH]c(SCc2ccc(F)cc2)nc2c1cnn2-c1ccc(F)cc1 | . | . | . | .
CN(C)c1ccc(NC(=O)c2ccc(COc3cccc(Cl)c3)o2)cc1 | . | . | . | 10µM
CC(=O)OC(C)(CCC(C)(OC(C)=O)C(C)=O)C(C)=O (stereo not drawn) | . | . | . | .
CCc1cccc(NC2c3ccccc3C(=O)N2c2ccc(C)cn2)c1 (stereo not drawn) | . | . | . | ?

Compound activity (PubChem)
